Paper PMC7862700, “An all-to-all approach to the identification of sequence-specific readers for epigenetic DNA modifications on cytosine”

Key:
Experiment in all cases: DAPPL (digital affinity profiling via proximity ligation, sequencing); 10 mM Tris-HCl pH 7.5, 50 mM NaCl, 1 mM DTT, 4% glycerol, room temperature, 30 min; GST-TFs on glutathione beads, 16-mer random dsDNA library, 0.1% formaldehyde crosslink after washing; high values mean tight binding
FEV = molecular target: T1, FEV (Homo sapiens, UniProt Q99581 1-238); settings: protein: recombinant; tags: N-terminal GST; dsDNA, one strand shown
T1 sequence: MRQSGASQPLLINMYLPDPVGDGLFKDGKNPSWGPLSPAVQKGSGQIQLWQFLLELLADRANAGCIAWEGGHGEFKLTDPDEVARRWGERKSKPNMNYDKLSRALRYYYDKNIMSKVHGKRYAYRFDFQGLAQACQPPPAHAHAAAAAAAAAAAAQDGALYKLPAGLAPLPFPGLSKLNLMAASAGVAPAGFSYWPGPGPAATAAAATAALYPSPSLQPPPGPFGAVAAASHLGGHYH
Method in brief: (§1)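 Binding signal is defined as a hexamer's read frequency for one factor over its frequency for the tag-only sample. To obtain reads, GST-fused human transcription factors were expressed in yeast, captured on glutathione beads, barcoded with DNA and pooled with that sample. Pools met 200 nmole of a 16-mer random double-stranded DNA library in Tris/NaCl/DTT/glycerol buffer for 30 min at room temperature before washing, 0.1% formaldehyde crosslinking, proximity ligation (BsaI/T4 ligase, 1 h, 37 °C), PCR and Illumina NextSeq500 sequencing.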

ETV5 = ETV5 (Homo sapiens, UniProt P41161 1-510); settings: protein: recombinant; tags: N-terminal GST; dsDNA, one strand shown
Method in brief: as §1

HSF1 = HSF1 (Homo sapiens, UniProt Q00613 1-529); settings: protein: recombinant; tags: N-terminal GST; chain copies: 3; dsDNA, one strand shown
Method in brief: as §1

SPIC = molecular target: T2, SPIC (Homo sapiens, UniProt Q8N5J4 1-248); settings: protein: recombinant; tags: N-terminal GST; dsDNA, one strand shown
T2 sequence: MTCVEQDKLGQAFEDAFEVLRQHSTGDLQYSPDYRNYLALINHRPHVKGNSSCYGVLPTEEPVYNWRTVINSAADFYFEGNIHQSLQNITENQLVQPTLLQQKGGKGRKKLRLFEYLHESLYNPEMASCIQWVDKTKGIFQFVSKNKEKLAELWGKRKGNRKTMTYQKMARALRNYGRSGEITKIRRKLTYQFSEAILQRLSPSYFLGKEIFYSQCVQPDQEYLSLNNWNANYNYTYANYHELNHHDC
Method in brief: as §1

ELF4 = ELF4 (Homo sapiens, UniProt Q99607 1-663); settings: protein: recombinant; tags: N-terminal GST; dsDNA, one strand shown
Method in brief: as §1

ELK4 = molecular target: T3, ELK4 (Homo sapiens, UniProt P28324-2 1-405); settings: protein: recombinant; tags: N-terminal GST; dsDNA, one strand shown
T3 sequence: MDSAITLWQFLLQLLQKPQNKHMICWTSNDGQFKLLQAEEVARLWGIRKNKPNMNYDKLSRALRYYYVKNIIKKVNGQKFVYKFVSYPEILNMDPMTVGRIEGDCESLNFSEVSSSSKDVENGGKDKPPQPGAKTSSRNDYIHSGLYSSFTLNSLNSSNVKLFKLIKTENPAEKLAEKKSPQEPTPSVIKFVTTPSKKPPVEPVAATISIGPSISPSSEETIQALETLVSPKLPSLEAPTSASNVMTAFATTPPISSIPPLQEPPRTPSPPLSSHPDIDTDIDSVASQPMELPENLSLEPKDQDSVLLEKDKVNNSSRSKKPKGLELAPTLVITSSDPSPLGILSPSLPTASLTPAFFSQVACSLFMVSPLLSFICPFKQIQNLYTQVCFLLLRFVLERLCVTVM
Method in brief: as §1

ETV2 = molecular target: T4, ETV2 (Homo sapiens, UniProt O00321 1-342); settings: protein: recombinant; tags: N-terminal GST; dsDNA, one strand shown
T4 sequence: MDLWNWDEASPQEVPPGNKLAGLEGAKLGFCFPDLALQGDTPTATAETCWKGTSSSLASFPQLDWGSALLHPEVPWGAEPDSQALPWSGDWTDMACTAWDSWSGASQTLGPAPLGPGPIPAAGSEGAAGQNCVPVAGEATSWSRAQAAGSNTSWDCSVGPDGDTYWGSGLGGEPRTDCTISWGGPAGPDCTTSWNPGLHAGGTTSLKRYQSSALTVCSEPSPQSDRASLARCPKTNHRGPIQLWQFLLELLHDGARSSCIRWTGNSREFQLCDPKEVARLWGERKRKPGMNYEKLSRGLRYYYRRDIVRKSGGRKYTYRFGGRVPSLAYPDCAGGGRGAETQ
Method in brief: as §1

ELF3 = molecular target: T5, ELF3 (Homo sapiens, UniProt P78545 1-371); settings: protein: recombinant; tags: N-terminal GST; dsDNA, one strand shown
T5 sequence: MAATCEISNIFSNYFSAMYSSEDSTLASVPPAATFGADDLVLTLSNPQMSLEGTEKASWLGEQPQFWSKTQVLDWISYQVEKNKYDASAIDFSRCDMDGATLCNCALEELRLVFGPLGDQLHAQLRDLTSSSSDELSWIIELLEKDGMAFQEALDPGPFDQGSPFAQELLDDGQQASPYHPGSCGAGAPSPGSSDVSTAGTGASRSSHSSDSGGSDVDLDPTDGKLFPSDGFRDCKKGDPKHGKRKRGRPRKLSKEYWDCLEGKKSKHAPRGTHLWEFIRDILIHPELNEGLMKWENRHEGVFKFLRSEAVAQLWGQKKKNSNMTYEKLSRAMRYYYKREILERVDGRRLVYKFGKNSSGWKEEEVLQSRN
Method in brief: as §1

CRX = CRX (Homo sapiens, UniProt O43186 1-299); settings: protein: recombinant; tags: N-terminal GST; dsDNA, one strand shown
Method in brief: as §1

ETV1 = ETV1 (Homo sapiens, UniProt P50549 1-477); settings: protein: recombinant; tags: N-terminal GST; dsDNA, one strand shown
Method in brief: as §1

Sequence of ETV5 (P41161 whole entry): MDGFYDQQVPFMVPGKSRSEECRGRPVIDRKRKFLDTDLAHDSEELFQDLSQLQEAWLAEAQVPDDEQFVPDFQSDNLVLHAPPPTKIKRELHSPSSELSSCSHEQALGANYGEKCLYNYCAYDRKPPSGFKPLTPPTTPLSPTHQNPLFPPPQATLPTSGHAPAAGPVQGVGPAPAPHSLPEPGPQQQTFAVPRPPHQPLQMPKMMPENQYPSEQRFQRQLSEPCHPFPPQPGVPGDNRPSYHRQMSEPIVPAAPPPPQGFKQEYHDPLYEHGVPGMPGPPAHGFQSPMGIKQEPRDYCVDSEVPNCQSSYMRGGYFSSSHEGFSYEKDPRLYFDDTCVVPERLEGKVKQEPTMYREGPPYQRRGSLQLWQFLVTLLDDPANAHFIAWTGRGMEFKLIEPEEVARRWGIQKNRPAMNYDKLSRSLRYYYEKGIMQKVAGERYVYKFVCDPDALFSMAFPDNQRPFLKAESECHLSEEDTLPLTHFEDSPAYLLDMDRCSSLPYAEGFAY
Sequence of CRX (O43186 whole entry): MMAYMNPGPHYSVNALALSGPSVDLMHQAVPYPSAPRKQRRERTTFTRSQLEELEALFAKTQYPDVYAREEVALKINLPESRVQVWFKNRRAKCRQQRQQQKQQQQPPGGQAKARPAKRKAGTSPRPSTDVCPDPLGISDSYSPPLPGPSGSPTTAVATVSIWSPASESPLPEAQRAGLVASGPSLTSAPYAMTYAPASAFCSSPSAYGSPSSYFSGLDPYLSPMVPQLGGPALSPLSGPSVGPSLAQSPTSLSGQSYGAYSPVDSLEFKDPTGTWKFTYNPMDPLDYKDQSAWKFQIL
Sequence of ELF4 (Q99607 whole entry): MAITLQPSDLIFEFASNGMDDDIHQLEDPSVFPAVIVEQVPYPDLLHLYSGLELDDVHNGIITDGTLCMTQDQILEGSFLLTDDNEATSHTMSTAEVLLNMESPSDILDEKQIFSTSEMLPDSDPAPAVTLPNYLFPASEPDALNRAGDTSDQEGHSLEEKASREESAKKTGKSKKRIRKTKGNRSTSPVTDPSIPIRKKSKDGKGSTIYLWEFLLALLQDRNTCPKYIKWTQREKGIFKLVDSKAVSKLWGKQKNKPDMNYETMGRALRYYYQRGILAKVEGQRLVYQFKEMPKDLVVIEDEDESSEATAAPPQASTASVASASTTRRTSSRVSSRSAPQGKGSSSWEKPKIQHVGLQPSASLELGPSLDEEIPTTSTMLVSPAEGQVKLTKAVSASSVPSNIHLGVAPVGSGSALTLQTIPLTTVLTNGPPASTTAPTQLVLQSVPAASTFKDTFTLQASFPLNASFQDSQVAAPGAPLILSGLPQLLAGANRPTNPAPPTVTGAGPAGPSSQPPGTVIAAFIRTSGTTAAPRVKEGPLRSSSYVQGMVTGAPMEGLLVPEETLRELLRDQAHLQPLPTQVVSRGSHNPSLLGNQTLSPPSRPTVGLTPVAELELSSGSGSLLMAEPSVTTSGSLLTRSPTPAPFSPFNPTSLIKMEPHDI
Sequence of ETV1 (P50549 whole entry): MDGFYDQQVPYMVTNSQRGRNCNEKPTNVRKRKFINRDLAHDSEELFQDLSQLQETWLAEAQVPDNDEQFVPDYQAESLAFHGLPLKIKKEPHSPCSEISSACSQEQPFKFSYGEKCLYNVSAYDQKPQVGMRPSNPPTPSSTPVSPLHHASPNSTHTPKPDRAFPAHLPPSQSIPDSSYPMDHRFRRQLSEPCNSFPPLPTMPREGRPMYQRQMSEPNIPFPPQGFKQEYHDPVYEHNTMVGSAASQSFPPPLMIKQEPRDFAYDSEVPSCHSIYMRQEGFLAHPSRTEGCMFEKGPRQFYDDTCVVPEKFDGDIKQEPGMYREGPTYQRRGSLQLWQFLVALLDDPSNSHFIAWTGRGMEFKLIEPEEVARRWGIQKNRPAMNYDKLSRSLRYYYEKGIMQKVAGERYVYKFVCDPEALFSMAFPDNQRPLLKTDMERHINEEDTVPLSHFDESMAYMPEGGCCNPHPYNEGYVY
Sequence of HSF1 (Q00613 whole entry): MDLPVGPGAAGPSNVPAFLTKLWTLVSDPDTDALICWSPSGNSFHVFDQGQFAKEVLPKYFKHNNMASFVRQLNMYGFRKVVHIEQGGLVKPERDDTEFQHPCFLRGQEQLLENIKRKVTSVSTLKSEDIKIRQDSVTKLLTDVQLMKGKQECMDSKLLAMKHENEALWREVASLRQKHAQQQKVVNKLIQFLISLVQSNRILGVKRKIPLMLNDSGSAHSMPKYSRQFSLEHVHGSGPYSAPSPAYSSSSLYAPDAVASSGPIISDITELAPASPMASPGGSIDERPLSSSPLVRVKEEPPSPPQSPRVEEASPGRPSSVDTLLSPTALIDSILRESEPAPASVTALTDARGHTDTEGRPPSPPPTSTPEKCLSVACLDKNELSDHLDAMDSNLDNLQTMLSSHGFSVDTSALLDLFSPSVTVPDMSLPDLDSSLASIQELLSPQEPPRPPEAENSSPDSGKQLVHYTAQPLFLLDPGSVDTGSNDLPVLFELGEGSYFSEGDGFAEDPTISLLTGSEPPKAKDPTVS

**Q.** With TTACTA as the sequence, how does the binding signal (FEV) read?
**A.** 1.14 fold enrichment (6-mer frequency, TF over GST control)

**Q.** And the binding signal (ETV5)?
**A.** 1.22 fold enrichment (6-mer frequency, TF over GST control)

**Q.** What about the binding signal (HSF1) of the same sequence?
**A.** 1.79 fold enrichment (6-mer frequency, TF over GST control)

**Q.** And the binding signal (SPIC)?
**A.** 1.38 fold enrichment (6-mer frequency, TF over GST control)

**Q.** What about the binding signal (ELF4) of the same sequence?
**A.** 1.3 fold enrichment (6-mer frequency, TF over GST control)

**Q.** What about the binding signal (ELK4) of the same sequence?
**A.** 1.32 fold enrichment (6-mer frequency, TF over GST control)

**Q.** And the binding signal (ETV2)?
**A.** 1.34 fold enrichment (6-mer frequency, TF over GST control)

**Q.** What about the binding signal (ELF3) of the same sequence?
**A.** 1.25 fold enrichment (6-mer frequency, TF over GST control)

**Q.** And the binding signal (CRX)?
**A.** 2.18 fold enrichment (6-mer frequency, TF over GST control)

**Q.** What about the binding signal (ETV1) of the same sequence?
**A.** 1.23 fold enrichment (6-mer frequency, TF over GST control)
